The results in this text go back to ChEMBL document CHEMBL4808148, “HDAC6 screening dataset using tau-based substrate in an enzymatic assay yields selective inhibitors and activators” (2021).

In all, about 5,600 compounds went through this assay and about 390 (7%) showed an effect of 50% or more. This excerpt belongs to a sample that is enriched for strong results. Residues, ends and D or L forms follow the SMILES beside them. *: point of attachment. PhAc = O=C(Cc1ccccc1)*

Assay [1] concerns the target T1, Protein deacetylase HDAC6 (Homo sapiens) (UniProt Q9UBN7).
T1 sequence (whole entry): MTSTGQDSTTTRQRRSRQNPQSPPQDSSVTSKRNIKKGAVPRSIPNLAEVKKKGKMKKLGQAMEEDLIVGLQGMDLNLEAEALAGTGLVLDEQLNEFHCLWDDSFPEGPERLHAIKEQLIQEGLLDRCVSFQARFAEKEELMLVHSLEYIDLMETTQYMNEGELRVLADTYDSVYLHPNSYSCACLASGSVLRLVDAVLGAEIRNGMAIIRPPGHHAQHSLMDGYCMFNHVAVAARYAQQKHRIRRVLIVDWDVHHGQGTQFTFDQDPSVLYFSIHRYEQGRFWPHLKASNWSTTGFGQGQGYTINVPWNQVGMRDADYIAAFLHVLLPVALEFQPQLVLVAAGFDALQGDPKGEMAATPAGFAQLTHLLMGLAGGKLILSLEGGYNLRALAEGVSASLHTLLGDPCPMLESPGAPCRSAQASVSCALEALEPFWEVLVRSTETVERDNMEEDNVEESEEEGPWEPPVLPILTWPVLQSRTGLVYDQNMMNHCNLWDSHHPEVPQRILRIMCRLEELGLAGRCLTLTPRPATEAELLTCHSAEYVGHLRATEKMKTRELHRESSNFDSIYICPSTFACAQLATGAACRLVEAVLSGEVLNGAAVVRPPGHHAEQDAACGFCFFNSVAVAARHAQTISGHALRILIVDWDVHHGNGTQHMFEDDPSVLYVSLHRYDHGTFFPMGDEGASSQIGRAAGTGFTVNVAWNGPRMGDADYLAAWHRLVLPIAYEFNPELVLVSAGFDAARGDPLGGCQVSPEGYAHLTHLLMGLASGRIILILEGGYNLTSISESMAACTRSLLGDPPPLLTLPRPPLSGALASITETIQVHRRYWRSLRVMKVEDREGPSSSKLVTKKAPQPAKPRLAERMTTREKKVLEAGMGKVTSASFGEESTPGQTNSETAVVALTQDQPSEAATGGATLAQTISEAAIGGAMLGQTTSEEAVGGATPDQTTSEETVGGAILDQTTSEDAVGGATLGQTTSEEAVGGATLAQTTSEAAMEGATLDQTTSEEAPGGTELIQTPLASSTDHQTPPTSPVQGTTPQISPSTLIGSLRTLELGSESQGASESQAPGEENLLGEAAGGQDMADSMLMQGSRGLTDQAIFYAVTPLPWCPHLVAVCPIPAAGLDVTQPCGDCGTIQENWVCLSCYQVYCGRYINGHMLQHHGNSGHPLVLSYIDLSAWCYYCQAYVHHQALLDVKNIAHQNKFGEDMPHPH
The following applies: at 10 µM.

The target in assay [2] is Protein deacetylase HDAC6 (Homo sapiens) (UniProt Q9UBN7). The following applies: at 10 µM. This is another data set of the same source.

As a reminder, the inhibition is the relative decrease from the control value, in per cent. In the case of `COc1ccc(-c2cnc3c(-c4cccc5ncccc45)cnn3c2)cc1`, in assay [1], the inhibition was -9.41%.
For `CN/C(=N\S(=O)(=O)c1ccc(Cl)cc1)N1CC(c2ccccc2)C(c2ccc(Cl)cc2)=N1` (racemic), the inhibition in assay [1] was 9.02%.
As for `O=C(Nc1cccc(C(F)(F)F)c1)Nc1ccc(Br)cc1-c1nnn[nH]1`, the inhibition in assay [1] amounted to -9.24%.
On to `C[C@]12CC[C@@H]3c4ccc(O)cc4CC[C@H]3[C@@H]1[C@@H](O)[C@@H](O)[C@@H]2O`, for which the inhibition in assay [1] worked out at 5.04%.
For the molecule `COc1ccc(N(C(=O)Oc2c(C)cccc2C)c2ccnc(Nc3ccc(N4CCN(C)CC4)cc3)n2)c(OC)c1`, the inhibition in assay [1] was determined as 102%.
`Cn1cc(-c2cc(Oc3cc(F)c(NC(=O)C4(C(=O)Nc5ccccc5)CC4)cc3F)ccn2)cn1`: the inhibition in assay [1] was determined as 13.7%.
For the molecule `CCOC(=O)CNC(=O)[C@@H]1CCCN1C(=O)Cc1ccccc1` (PhAc-Pro-Gly-OEt), the inhibition in assay [1] worked out at 4.19%.
Still for that read-out and setting: to `C[C@@H]1C(=O)O[C@H]2CC34[C@H]5C[C@@H](C(C)(C)C)C36[C@@H](OC(=O)[C@@H]6O)O[C@@]4(C(=O)O5)[C@]21O` (stereo partly specified) belongs 26.8%; to `CCCC(=O)c1cc(F)ccc1OCC(O)CNC(C)(C)C` (stereo unspecified), -1.16%.
On the same count and under the same terms, to `COc1nc(N)nc2c1ncn2[C@@H]1O[C@H](CO)[C@@H](O)[C@@H]1O` belongs 35.9%.
In the case of `O=c1c2ccccc2[se]n1-c1ccccc1`, the inhibition in assay [1] turned out to be 107%.
Turning to `Cc1ccc(NC(=O)CCCCCC(=O)Nc2ccccc2N)cc1`, in assay [1], the inhibition is -2.93%.
Same read-out and setting: to `O=C(Nc1cccc(Cl)c1)c1ccccn1` belongs 104%; to `C[C@@H](O[C@H]1OCCN(Cc2nn[nH]c2CN(C)C)[C@H]1c1ccc(F)cc1)c1cc(C(F)(F)F)cc(C(F)(F)F)c1`, 12.9%.
For `NCC1CC(=O)N(Cc2ccccc2)C1` (stereo unspecified), in assay [1], the inhibition was 0.62%.
For the molecule `COc1ccc(C(=O)CCC(=O)O)c2ccccc12`, the inhibition in assay [1] was 0.61%.
For the molecule `CCN(CC)CCNC(=O)c1ccccc1I`, the inhibition in assay [1] was found to be 13.2%.
For `CC1(C)CC[C@]2(NC(=O)C(C)(F)F)CC[C@]3(C)C(C(=O)C=C4[C@@]5(C)C=C(C#N)C(=O)C(C)(C)[C@@H]5CC[C@]43C)C2C1` (stereo partly specified), the inhibition in assay [1] turned out to be 19.7%.
With `C#CC[C@H](c1nc2cc(Cl)ccc2c(=O)n1Nc1ccccc1)N(CCCN)C(=O)c1cccc(Cl)c1F`, the inhibition in assay [1] was found to be 11.7%.
Regarding `Nc1nccc(Oc2ccc(NC(=O)c3cn(COP(=O)(O)O)cc(-c4ccc(F)cc4)c3=O)cc2F)c1Cl`, the inhibition in assay [1] was found to be 21.9%.
For the molecule `NCCCC[C@H](N)C(=O)O`, the inhibition in assay [1] turned out to be -8.14%.
Still for that read-out and setting: the same measure for `CC(C)(C)c1ccc(C(=O)Nc2cn3cc(-n4ccnc4)ccc3n2)cc1`: 101%.
Consider `COc1ccc2cc(-c3cc(-c4cc(Cl)cc(Cl)c4)nn3[C@@H](C)c3ccc(C(=O)NCCC(=O)O)cc3)ccc2c1`, for which the inhibition in assay [1] amounted to 18.3%.
Regarding `C[C@H]1C[C@@H]2[C@H]([C@@H](O)C[C@@]3(C)[C@H]2CC[C@]3(O)C(=O)COC(=O)CCC(=O)O)[C@@]2(C)C=CC(=O)C=C12`, in assay [1], the inhibition came out at 27.4%.
With `N=C(Nc1ccccc1)Nc1ccccc1`, the inhibition in assay [1] stood at 15.5%.
Same read-out and setting: the same measure for `CCOc1cc(/C=C2/C(=O)N(c3ccccc3)N=C2C)cc(Cl)c1OCC(=O)OC`: 101%.
On to `O=C(O)CNC(=O)c1ccccc1I`, for which the inhibition in assay [1] turned out to be 36.6%.
Regarding `CCOC(=O)Nc1nc2ccccc2[nH]1`, the inhibition in assay [1] is 34.2%.
Take `Cc1nc2c(c(=O)[nH]1)CSCC2`: the inhibition in assay [1] is 36%.
On the same count and under the same terms, to `CCc1c2c(nc3ccc(OC(=O)N4CCC(N5CCCCC5)CC4)cc13)-c1cc3c(c(=O)n1C2)COC(=O)[C@]3(O)CC` belongs -2.26%; to `Cc1c(CN(C)C(=O)/C=C/c2cnc3c(c2)CCC(=O)N3)oc2ccccc12`, 77.1%.
As for HYALURONIC ACID, CHEMBL5314376, in assay [2], the inhibition is -9.36%.
Take `Fc1ccc(C(c2ccccc2)(c2ccccc2F)n2ccnc2)cc1` (stereo unspecified): in assay [1], the inhibition stood at -9.89%.
Take `Cc1nc(N(C)C(=O)Cc2ccc(-c3ccccn3)cc2)sc1S(N)(=O)=O`: the inhibition in assay [1] is 23.9%.
For `CCN(CC)CCCCC(NC(=O)c1ccc([N+](=O)[O-])cc1)c1ccccc1` (stereo unspecified), in assay [1], the inhibition was found to be -1.83%.
As to `O=C(O)c1ccccc1NC(=O)C12CC3CC(CC(C3)C1)C2`, the inhibition in assay [1] is 8.92%.
Turning to `O=C(NOCCO)c1ccc2cncn2c1Nc1ccc(I)cc1F`, the inhibition in assay [1] was found to be 1.39%.
Still for that read-out and setting: to `OCCNC1CCCc2c1[nH]c1ccc(-c3ccccc3)cc21` (stereo unspecified) belongs 59.1%; to `CCOC(=O)[C@H](CCc1ccccc1)N[C@@H](C)C(=O)N1C(=O)N(C)C[C@H]1C(=O)O`, 15.9%.
Still for that read-out and setting: to `O=C(O)C1CCC(c2cc3cccnc3c(-c3cccc(F)c3)n2)CC1` (stereo unspecified) belongs -5.88%; to `O=S(=O)(O)c1ccc(O)cc1`, 4.16%; to `Cn1cccc1/C=C1\C(=O)NC(=O)c2ccccc21`, 61.5%.
`CC(C)C[C@H](NC(=O)[C@H](CCCCN)NC(=O)[C@H](CCCNC(=N)N)NC(=O)[C@H](C)NC(=O)[C@H](CO)NC(=O)[C@H](CCCCN)NC(=O)[C@H](CCCNC(=N)N)NC(=O)[C@H](C)NC(=O)CNC(=O)[C@@H](NC(=O)[C@H](Cc1ccccc1)NC(=O)CNC(=O)CNC(=O)[C@@H](N)Cc1ccccc1)[C@@H](C)O)C(=O)N[C@@H](C)C(=O)N[C@@H](CC(N)=O)C(=O)N[C@@H](CCC(N)=O)C(=O)O`: in assay [1], the inhibition was 3.21%.
As to `O=C1CC(=O)c2c(Cl)c(Cl)c(Cl)c(Cl)c21`, the inhibition in assay [1] worked out at -2.09%.
`O=c1cc(-c2ccc(O)c(O)c2)oc2cc(O)cc(O)c12`: in assay [1], the inhibition was 100%.
With `Cn1ncnc1COc1nn2c(-c3c(F)cccc3F)nnc2cc1C1CCC1`, in assay [1], the inhibition was determined as 3.27%.
Same read-out and setting: the same measure for `N[C@@H](CC(=O)N1CCn2c(nnc2C(F)(F)F)C1)Cc1n[nH]c2c(F)c(F)ccc12`: 18.7%; for `CN(C)CCOc1ccc(/C(=C(/CCCl)c2ccccc2)c2ccccc2)cc1`: 33.5%; for `CC(=O)NCCNc1cc(Cl)nn2c(-c3cccc(S(=O)(=O)N(C)C)c3)c(C)nc12`: 15.6%.
Regarding `CCOc1nc2c(N)ncnc2n1CC`, the inhibition in assay [1] is 7.36%.
`C[C@H](Oc1cc(-c2cnn(C3CCNCC3)c2)cnc1N)c1c(Cl)ccc(F)c1Cl`: in assay [1], the inhibition stood at -7.32%.
The same measure, in the same setting: to `O=C(O[C@@H]1C[C@@H]2C[C@H]3C[C@H](C1)N2CC3=O)c1c[nH]c2ccccc12` belongs 61.3%.
As for `Cc1c(F)cc(C(=O)NC2CC2)cc1-c1c(F)cn2c(C(C)(C)C)nnc2c1F`, in assay [1], the inhibition came out at -2%.
With `C#Cc1cncc([C@@H]2CCCN2C)c1`, the inhibition in assay [1] was 18.9%.
`c1ccc(OCc2ccc(CCCN3CCOCC3)cc2)cc1`: the inhibition in assay [1] was 45%.
As to `C[C@@]1(O)[C@H](O)[C@@H](CO)O[C@H]1n1cnc2c(NC3CCCC3)nc(Cl)nc21`, the inhibition in assay [1] came to -7.46%.
As for `C=C1C[C@@]2(O)O[C@@]3(C[C@H]2C(C)C)[C@@H](C)CC[C@@H]13`, the inhibition in assay [1] came to 20.2%.
Still for that read-out and setting: to `CCc1ccc(C2=CC(C)(C)Sc3ccc(C#Cc4ccc(C(=O)O)cc4)cc32)cc1` belongs 63%; to `Cc1cccc(Oc2cnc(=O)[nH]c2)c1`, 16.9%; to `NC(=O)NCCN1CCN(c2cccc(C(F)(F)F)c2)CC1`, 22%.
In the case of `O=C(NCc1ccccc1)c1csc(Nc2ccncn2)n1`, the inhibition in assay [1] amounted to 44.2%.
